Data published in PubChem BioAssay.
Activity calls are given as the source filed them.

Assays:
[1] = A549 cell viability effects, profiling panel, calcein-AM fluorescence, 48 h, basal (AID 1162); settings: higher = more signal
[2] = adipocyte viability effects, profiling panel, cell-based, 3T3-L1 adipocytes, calcein-AM fluorescence, 48 h, basal (AID 1163); settings: 3T3-L1 adipocytes viability, higher = more signal
[3] = HepG2 cell viability effects, profiling panel, calcein-AM fluorescence, 48 h, basal (AID 1164); settings: higher = more signal
[4] = MM1S cell viability effects, profiling panel, calcein-AM fluorescence, 48 h, basal (AID 1165); settings: higher = more signal;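 also: viability of MM1S multiple myeloma cells under basal unstimulated conditions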
[5] = basal RPMI8226 viability, no added stimulus, profiling panel, cell-based, calcein-AM fluorescence, 48 h, PK04 Diversity Set (AID 1166); settings: RPMI8226 myeloma viability, higher = more signal;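 also: cells grown under basal conditions without added stimulus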
[6] = basal HepG2 mitochondrial membrane potential changes, profiling panel, cell-based, JC-1 fluorescence, 24 h, 100 nL compound (AID 1167); settings: higher = more signal
[7] = basal 3T3-L1 adipocyte mitochondrial potential changes, profiling panel, cell-based, JC-1 fluorescence, 3T3-L1 adipocytes, 24 h, 100 nL compound (AID 1168); settings: JC-1 mitochondrial fluorescence, higher = more signal, called active from +8 up or from −8 down
[8] = basal RPMI8226 mitochondrial membrane potential changes, profiling panel, cell-based, JC-1 fluorescence, 24 h, 100 nL compound (AID 1169); settings: RPMI8226 myeloma, JC-1 mitochondrial potential fluorescence, higher = more signal
[9] = basal MM1S mitochondrial membrane potential changes, profiling panel, cell-based, JC-1 fluorescence, 24 h, 100 nL compound (AID 1170); settings: higher = more signal
[10] = A549 lung cancer cell viability effects, profiling panel, resazurin fluorescence, 24 h, PK04 Diversity Set (AID 1171); settings: higher = more signal, called active from +8 up or from −8 down
Also: test concentration not given here.

SMILES | z-score [1] | z-score [2] | z-score [3] | z-score [4] | z-score [5] | z-score [6] | z-score [7] | z-score [8] | z-score [9] | z-score [10]
CC(C)c1ccc(NN2C(C(O)c3cccc(O)c3)C=CC3C(=O)N(c4ccccc4)C(=O)C32)cc1 (stereo not given) | -1.09 | -0.35 | -0.753 | -0.26 | -0.237 | -1.85 | -0.948 (inactive) | -0.554 | -0.749 | 0.403 (inactive)
COCCOC(=O)N1C(=O)[C@@]2(c3ccccc31)[C@H](C(=O)Nc1nc3ccccc3s1)[C@H]1C(=O)O[C@H](c3ccccc3)[C@H](c3ccccc3)N1[C@@H]2c1ccc(OCCO)cc1 | -0.257 | 1.73 | -1.23 | -2.13 | -1.62 | -3.14 | 1.68 (inactive) | -0.806 | -1.57 | 0.18 (inactive)
O=C1O[C@@H](c2ccccc2)[C@@H](c2ccccc2)N2[C@@H](c3ccc(O)cc3)[C@]3(C(=O)Nc4ccc(C#CC5(O)CCCCCC5)cc43)[C@@H](C(=O)N3CCCCCCC3)[C@H]12 | 0.476 | 0.49 | 1.04 | 0.0939 | -1.34 | -1.36 | 0.076 (inactive) | -0.764 | -0.664 | -0.314 (inactive)
C=C[C@H](C)[C@@H](O)c1ccc(O)c2ccccc12 | -0.573 | -0.69 | -0.218 | -2.57 | -1.55 | -1.98 | -0.641 (inactive) | -0.94 | -1.29 | -0.292 (inactive)
C=CCC(OC(C)=O)[C@@H]1[C@@H](N(Cc2ccc(-c3ccccc3)cc2)C(=O)Cc2ccc(F)cc2)c2cc(OCCCO)ccc2N1C(=O)c1ccc2ccccc2n1 (stereo not given in full) | 1.07 | 0.203 | 1.14 | -2.11 | 0.246 | 2.97 | 0.25 (inactive) | -0.359 | 1.7 | 1.37 (inactive)
COCCOC(=O)N1C(=O)[C@@]2(c3cc(C#CCC(C(=O)OC)C(=O)OC)ccc31)[C@H](c1ccc(O)cc1)N1[C@H](c3ccccc3)[C@H](c3ccccc3)OC(=O)[C@H]1[C@@H]2C(N)=O | -0.78 | 0.618 | -0.568 | -2.89 | -3.48 | -1.63 | -0.791 (inactive) | -0.799 | 0.0557 | -0.195 (inactive)
CCOC(=O)C1=C[C@@H](C(C)C)N(S(=O)(=O)c2ccc(C)cc2)[C@H]1c1ccc(C(C)C)cc1 | 0.012 | 0.256 | -0.493 | -0.955 | -2.18 | 7.47 | -0.0264 (inactive) | -0.0684 | -0.776 | 3.1 (inactive)
CCCCCCc1nc(CCCc2cc3c(c(CCCCCC)n2)[Si](C(C)C)(C(C)C)OC3)cc2c1[Si](C(C)C)(C(C)C)OC2 | -2.42 | 1.78 | -1.47 | -3.28 | -4.35 | 0.535 | 0.705 (inactive) | -1.1 | -0.553 | 1.75 (inactive)
CCCC[C@@H]1C[C@H]1[C@@H](NC(=O)c1ccc(-c2ccccc2)cc1)c1ccc(-c2ccccc2)cc1 | -1.78 | 0.441 | -0.997 | -2.17 | -2.33 | -0.922 | -0.949 (inactive) | 0.196 | -0.391 | 0.719 (inactive)
CCCNC(=O)[C@@]1(c2ccc([N+](=O)[O-])cc2)CC(=O)N(CC23CC4CC(CC(C4)C2)C3)[C@@H]1c1ccc(CO)cc1 | -1.05 | -0.35 | -1.67 | -3.54 | -3.38 | -0.99 | -0.141 (inactive) | -0.769 | -1.05 | -2.9 (inactive)
CC1CC/C=C\[C@H]2OC34C=CCN(Cc5ccccc5)C(=O)[C@H]3N(CCCCCO)C(=O)[C@@H]4C2C(=O)O1 (stereo not given in full) | 0.482 | 0.449 | -0.069 | 1.51 | 0.599 | 0.647 | -0.478 (inactive) | -0.514 | 1.12 | 0.374 (inactive)
C[C@]1(C(=O)NCc2ccccc2)c2ccccc2C(=O)N(Cc2ccc(OC(F)(F)F)cc2)[C@H]1c1ccc(CO)cc1 | 1.84 | 1.12 | 1 | 0.318 | 0.346 | 3.56 | 0.777 (inactive) | -0.584 | -0.0466 | 1.46 (inactive)
COC(=O)[C@@]1(Cc2ccccc2)[C@H]2c3cc(C(=O)N4CCCC4)n(C)c3C[C@H]2CN1C(=O)c1ccccc1 | -1.14 | 0.167 | -1.24 | 0.143 | -0.284 | 0.533 | -0.469 (inactive) | -0.0143 | -0.827 | -0.526 (inactive)
COc1ccc([Si](C)(C)[C@@H]2[C@@H](CC(=O)N(CCO)Cc3ccccc3)O[C@]3(C(=O)N(C)c4ccccc43)[C@H]2C)cc1 | -0.664 | 0.349 | -1.58 | -2.68 | -3.74 | -0.494 | -1.44 (inactive) | -1.12 | -0.319 | -1.78 (inactive)
